# From PubChem BioAssay (NCI)
# About 79,000 compounds went through this panel and 15% of them were active in at least one assay; those are over-represented in the sample as a whole. Activity calls are given as the source filed them. Cut-off read from the data, not from the text of the source: active = growth inhibition above about 70%; inactive = the rest.
# Experiment: NCI Yeast Anticancer Drug Screen. Data for the rad14 strain (AID 159);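 note: 0% = growth of vehicle-treated control cultures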
# Settings: S. cerevisiae rad14 strain growth inhibition; at 11.0 µM; hits give high values
# In short: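 Here, inhibition of yeast growth was measured after compound exposure, using a strain with a genetic defect in DNA damage repair and vehicle-treated cultures as the reference.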
row,SMILES,growth inhibition
1,O=CC=C(c1ccccc1)c1ccccc1,3% (inactive)
2,FC(F)(F)c1nc2nc(Cl)c(Cl)nc2n1CCCN1CCOCC1,36% (inactive)
3,BrCC[P+](c1ccccc1)(c1ccccc1)c1ccccc1,-16% (inactive)
4,N#CSc1ccc(S(N)(=O)=O)cc1,-51% (inactive)
5,O=[N+]([O-])c1ccc2nc3ccccc3cc2c1,20% (inactive)
6,O=C(NC(Nc1ccc(F)c(Cl)c1)(C(F)(F)F)C(F)(F)F)C(C(F)(F)F)C(F)(F)F,26% (inactive)
7,O=C(/C=C\c1ccc(Cl)cc1Cl)c1cccs1,5% (inactive)
8,O=C(NCCCCNCCCNC(=O)c1cc(-c2ccccc2)nc2ccccc12)c1cc(-c2ccccc2)nc2ccccc12,1% (inactive)
9,NC(=NCc1ccccc1)N/N=C\c1ccnc2ccccc12,12% (inactive)
10,CCCCN(CCCC)CCSc1ccc(Cl)cc1,0% (inactive)
11,COc1cc(C2C3=C(COC3=O)Oc3cc4c(cc32)OCO4)ccc1O (stereo not drawn),-6% (inactive)
12,C#CCCCc1ccccc1,-31% (inactive)
13,CCc1ccc(NS(=O)(=O)c2ccccc2)c([N+](=O)[O-])c1,6% (inactive)
14,COc1ccc(C2c3cc4c(cc3OC(C)(O)C2C)OCO4)c(OC)c1 (stereo not drawn),-4% (inactive)
15,COC(=O)c1ccc(CCC2=CC(=O)C(Br)=CC2=O)cc1,5% (inactive)
16,NNC(=O)CCc1ccc2ccc3ccccc3c2c1,-3% (inactive)
17,Cn1c2ccccc2c(=O)c2cc(NC(=O)CCCCC(=O)Nc3ccc4c(c3)c(=O)c3ccccc3n4C)ccc21,3% (inactive)
18,CC(CC(C)(C)[N+](C)(C)C)[N+](C)(C)C (stereo not drawn),3% (inactive)
19,CC1CCN(CCC(=O)c2ccc(Cl)cc2)CC1,33% (inactive)
20,CCCCCCCCCCCCCCC(C(=O)[O-])[n+]1ccccc1 (stereo not drawn),0% (inactive)

row,SMILES,growth inhibition
1,CNC1C(OC2C(OC3C(O)C(O)C(N=C(N)N)C(O)C3N=C(N)N)OC(C)C2(O)CO)OC(CO)C(O)C1O (stereo not drawn),-2% (inactive)
2,O=C(O)c1ccccc1-c1ccccc1C(=O)Nc1ccc2c(c1)Cc1ccccc1-2,21% (inactive)
3,O=[N+]([O-])c1cccc2nc3ccccc3c(NCCCN3CCOCC3)c12,98% (active)
4,C=CC(C)(O)CCC1C(=C)C(O)CC2C(C)(C)CCCC12C (stereo not drawn),-18% (inactive)
5,CN1c2ccc(Cl)cc2C(=O)NC1c1ccc([N+](=O)[O-])s1 (stereo not drawn),71% (active)
6,[O-][n+]1c2ccc(O)cc2nc2ccc(Br)cc21,29% (inactive)
7,O=C1c2ccccc2-c2nc3ccccc3nc21,-31% (inactive)
8,CCCCN1C(=O)N(c2ccc(OCC)cc2)C2N(CCCC)C1C(C)(C)C2(C)C (stereo not drawn),-6% (inactive)
9,CO[C@H]1C[C@](C)(O)Cc2cc3c(c(O)c21)C(=O)c1c(O)cc2c(c1C3=O)O[C@@H]1O[C@@]2(C)[C@H](O)[C@@H](N(C)C)[C@@H]1O,-63% (inactive)
10,COc1cc2c(cc1[N+](=O)[O-])C(=O)C(Br)(Br)CCC2,99% (active)
11,O=C1OC(CCl)CN1/N=C/c1ccc([N+](=O)[O-])o1 (stereo not drawn),14% (inactive)
12,CN(C)CCOc1ccc2c(c1)C/C(=C/c1ncc([N+](=O)[O-])n1C)C2=O,81% (active)
13,CCCCCCCCCCCCCCCCCCN(C)CC(COP(=O)([O-])OCC[N+](C)(C)C)OC (stereo not drawn),98% (active)
14,CC(C)c1ccccc1NC(=O)/C(Cl)=C(\Cl)C(=O)O,4% (inactive)
15,O=[N+]([O-])C(=C(Sc1ccccc1)Sc1ccccc1)C(Cl)=C(Cl)Cl,19% (inactive)
16,C(=C\c1ccccc1)/COc1ccccc1C(N1CCOCC1)n1nc2ccccc2n1 (stereo not drawn),35% (inactive)
17,O=C1C(Nc2ccccc2)=C(Oc2ccccc2)C(=O)c2ccccc21,4% (inactive)
18,CCN(CC)CCN1C(=O)c2cccc3cc(OC)cc(c23)C1=O,-9% (inactive)
19,CN(C)Cc1cc(N=Nc2ccc(Cl)cc2)cc(CN(C)C)c1O,10% (inactive)

# Same assay, conditions: S. cerevisiae rad14 strain growth inhibition; at 33.0 µM; hits give high values
row,SMILES,growth inhibition
1,O=CC=C(c1ccccc1)c1ccccc1,10% (inactive)
2,FC(F)(F)c1nc2nc(Cl)c(Cl)nc2n1CCCN1CCOCC1,44% (inactive)
3,BrCC[P+](c1ccccc1)(c1ccccc1)c1ccccc1,94% (active)
4,N#CSc1ccc(S(N)(=O)=O)cc1,-30% (inactive)
5,O=[N+]([O-])c1ccc2nc3ccccc3cc2c1,45% (inactive)
6,O=C(NC(Nc1ccc(F)c(Cl)c1)(C(F)(F)F)C(F)(F)F)C(C(F)(F)F)C(F)(F)F,85% (active)
7,O=C(/C=C\c1ccc(Cl)cc1Cl)c1cccs1,9% (inactive)
8,O=C(NCCCCNCCCNC(=O)c1cc(-c2ccccc2)nc2ccccc12)c1cc(-c2ccccc2)nc2ccccc12,96% (active)
9,NC(=NCc1ccccc1)N/N=C\c1ccnc2ccccc12,36% (inactive)
10,CCCCN(CCCC)CCSc1ccc(Cl)cc1,12% (inactive)
11,COc1cc(C2C3=C(COC3=O)Oc3cc4c(cc32)OCO4)ccc1O (stereo not drawn),-8% (inactive)
12,C#CCCCc1ccccc1,-17% (inactive)
13,CCc1ccc(NS(=O)(=O)c2ccccc2)c([N+](=O)[O-])c1,11% (inactive)
14,COc1ccc(C2c3cc4c(cc3OC(C)(O)C2C)OCO4)c(OC)c1 (stereo not drawn),1% (inactive)
15,COC(=O)c1ccc(CCC2=CC(=O)C(Br)=CC2=O)cc1,8% (inactive)
16,NNC(=O)CCc1ccc2ccc3ccccc3c2c1,-4% (inactive)
17,Cn1c2ccccc2c(=O)c2cc(NC(=O)CCCCC(=O)Nc3ccc4c(c3)c(=O)c3ccccc3n4C)ccc21,17% (inactive)
18,CC(CC(C)(C)[N+](C)(C)C)[N+](C)(C)C (stereo not drawn),3% (inactive)
19,CC1CCN(CCC(=O)c2ccc(Cl)cc2)CC1,39% (inactive)
20,CCCCCCCCCCCCCCC(C(=O)[O-])[n+]1ccccc1 (stereo not drawn),2% (inactive)

row,SMILES,growth inhibition
1,CNC1C(OC2C(OC3C(O)C(O)C(N=C(N)N)C(O)C3N=C(N)N)OC(C)C2(O)CO)OC(CO)C(O)C1O (stereo not drawn),32% (inactive)
2,O=C(O)c1ccccc1-c1ccccc1C(=O)Nc1ccc2c(c1)Cc1ccccc1-2,71% (active)
3,O=[N+]([O-])c1cccc2nc3ccccc3c(NCCCN3CCOCC3)c12,98% (active)
4,C=CC(C)(O)CCC1C(=C)C(O)CC2C(C)(C)CCCC12C (stereo not drawn),40% (inactive)
5,CN1c2ccc(Cl)cc2C(=O)NC1c1ccc([N+](=O)[O-])s1 (stereo not drawn),96% (active)
6,[O-][n+]1c2ccc(O)cc2nc2ccc(Br)cc21,67% (inactive)
7,O=C1c2ccccc2-c2nc3ccccc3nc21,15% (inactive)
8,CCCCN1C(=O)N(c2ccc(OCC)cc2)C2N(CCCC)C1C(C)(C)C2(C)C (stereo not drawn),15% (inactive)
9,CO[C@H]1C[C@](C)(O)Cc2cc3c(c(O)c21)C(=O)c1c(O)cc2c(c1C3=O)O[C@@H]1O[C@@]2(C)[C@H](O)[C@@H](N(C)C)[C@@H]1O,-53% (inactive)
10,COc1cc2c(cc1[N+](=O)[O-])C(=O)C(Br)(Br)CCC2,100% (active)
11,O=C1OC(CCl)CN1/N=C/c1ccc([N+](=O)[O-])o1 (stereo not drawn),38% (inactive)
12,CN(C)CCOc1ccc2c(c1)C/C(=C/c1ncc([N+](=O)[O-])n1C)C2=O,95% (active)
13,CCCCCCCCCCCCCCCCCCN(C)CC(COP(=O)([O-])OCC[N+](C)(C)C)OC (stereo not drawn),99% (active)
14,CC(C)c1ccccc1NC(=O)/C(Cl)=C(\Cl)C(=O)O,6% (inactive)
15,O=[N+]([O-])C(=C(Sc1ccccc1)Sc1ccccc1)C(Cl)=C(Cl)Cl,27% (inactive)
16,C(=C\c1ccccc1)/COc1ccccc1C(N1CCOCC1)n1nc2ccccc2n1 (stereo not drawn),97% (active)
17,O=C1C(Nc2ccccc2)=C(Oc2ccccc2)C(=O)c2ccccc21,9% (inactive)
18,CCN(CC)CCN1C(=O)c2cccc3cc(OC)cc(c23)C1=O,-6% (inactive)
19,CN(C)Cc1cc(N=Nc2ccc(Cl)cc2)cc(CN(C)C)c1O,11% (inactive)
